Results reported in PubChem BioAssay.
Inconclusive results are not listed. The source made the active and inactive calls.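 How the source made its calls, unless noted: active means normalized viability below 100% at a tested concentration; inactive means the rest.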

Tests used:
[1] = growth inhibition of DIPG glioma cells, dose response, cell-based, SU-DIPG-XVII, MIPE5.0, CellTiter-Glo, qHTS (AID 1347060; cut-off not given, nearly all actives have AC50 up to about 26 µM;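 on AC50: cells exposed to compound for 48 hours before viability readout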); settings: SU-DIPG-XVII viability, CellTiter-Glo ATP luminescence
[2] = growth inhibition of DIPG glioma cells, dose response, cell-based, JHH-DIPG-1, MIPE4.0, CellTiter-Glo, qHTS (AID 1347062; cut-off not given, nearly all actives have AC50 up to about 27 µM;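 on AC50: cells exposed to compound for two days before readout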); settings: JHH-DIPG-1 viability, CellTiter-Glo ATP luminescence
[3] = growth inhibition of DIPG glioma cells, dose response, cell-based, SU-DIPG-IV, MIPE4.0, CellTiter-Glo, qHTS (AID 1347063; cut-off not given, nearly all actives have AC50 up to about 30 µM;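 further: compound exposure lasted 48 hours before the viability readout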); settings: SU-DIPG-IV viability, CellTiter-Glo ATP luminescence
[4] = growth inhibition of DIPG glioma cells, dose response, cell-based, SU-DIPG-XIII, MIPE5.0, CellTiter-Glo, qHTS (AID 1347064; cut-off not given, nearly all actives have AC50 up to about 23 µM;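 on AC50: cells exposed to compound for 48 hours before the viability read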); settings: SU-DIPG-XIII viability, CellTiter-Glo ATP luminescence
[5] = viability loss in pontine glioma line – cell-based, SU-DIPG-XXV, MIPE5.0, CellTiter-Glo, qHTS, dose response (AID 1347065; cut-off not given, nearly all actives have AC50 up to about 26 µM;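 further: cells exposed to compound for 48 hours before ATP readout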); settings: CellTiter-Glo ATP luminescence
[6] = SU-DIPG-VI glioma cell viability, MIPE4.0 library, CellTiter-Glo luminescence, qHTS (AID 1347066; cut-off not given, nearly all actives have AC50 up to about 30 µM;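 further: cells exposed to compound for 48 hours before readout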); settings: CellTiter-Glo ATP luminescence
[7] = JHH-DIPG-1 glioma cell viability, MIPE5.0 library, CellTiter-Glo luminescence, qHTS (AID 1347067; cut-off not given, nearly all actives have AC50 up to about 26 µM;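 further: cells exposed to compound for 48 hours before readout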); settings: JHH-DIPG-1 glioma viability, CellTiter-Glo ATP luminescence
[8] = SU-DIPG-XXV glioma cell viability, MIPE5.0 library, qHTS (AID 1347068; cut-off not given, nearly all actives have IC50 up to about 30 µM;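 on IC50: cells exposed to compound for 48 hours before viability readout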)
[9] = sensitizers of A549 cells to miR-34 induction, primary screen, imaging, A549 dox-inducible miR-34, nuclei and caspase counts (AID 1347080;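 active means compounds whose cell count with miR-34 switched on is under 0.7 times the count with it off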); settings: A549 miR-34 inducible, Hoechst nuclei count, 48 h
[10] = survival rescue of mitochondrial mutant cells in low glucose, primary screen, MELAS cybrids, Rieske KO mouse fibroblasts, CellTiter-Glo (AID 1508586;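 active means mean z-score across replicates of 1.96 or higher in either the MELAS or the Rieske mutant cell line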;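 further: z relative to plate mean and SD of compound and empty wells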)
[11] = growth inhibition of DIPG glioma cells, dose response, cell-based, SU-DIPG-XIII, MIPE4.0, CellTiter-Glo, qHTS (AID 1347061; cut-off not given, nearly all actives have AC50 up to about 37 µM;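 further: cells exposed to compound for 48 hours before readout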); settings: SU-DIPG-XIII viability, CellTiter-Glo ATP luminescence
[12] = ovarian cancer cell viability with rucaparib, profiling panel, oncology-focused library, rucaparib conditional (AID 1508598); settings: patient-derived ovarian cancer cells, CellTiter-Glo viability, 144 h, stronger effect = lower value
[13] = stronger effect = lower value, cell number ratio, induced over uninduced
[14] = measured here: relative caspase fold change +Dox/-Dox
[15] = measured here: total cells with miR-34 induction, stronger effect = lower value
[16] = measured here: total cells without miR-34 induction
[17] = MELAS cybrid survival, CellTiter-Glo 48 h, stronger effect = higher value
[18] = Rieske KO mouse fibroblast survival, CellTiter-Glo 72 h

For `CCCCOc1ccc(C(=O)Nc2ccc(F)cc2F)cc1`, the outcome [1] was “inactive”, the outcome [2] was “inactive” and the outcome [3] was “inactive”. For the same compound, the outcome [4] was “inactive”, the outcome [5] was “inactive” and the outcome [6] was “inactive”. The outcome [7] was “inactive”, the outcome [8] was “inactive” and the fold change [9, 13] was 0.889 (inactive). It also gave a fold change [9, 14] of 0.917, a cell count [9, 15] of 9070 and a cell count [9, 16] of 10200. The z-score [10, 17] was -0.373 (inactive) and the z-score [10, 18] was 0.589.
With `Cc1ccc(NC(=O)C2(c3ccc4c(c3)OC(F)(F)O4)CC2)nc1-c1cccc(C(=O)O)c1` the outcome [1] was “inactive”, the AC50 [2] was 0.0833 µM (active) and the AC50 [3] was 0.118 µM (active). For the same compound, the outcome [4] was “inactive”, the outcome [5] was “inactive” and the AC50 [6] was 1.18 µM (active). The outcome [7] was “inactive”, the outcome [8] was “inactive” and the fold change [9, 13] was 0.92 (inactive). The fold change [9, 14] was 0.757, the cell count [9, 15] was 8150 and the cell count [9, 16] was 8860. The z-score [10, 17] was -0.25 (inactive) and the z-score [10, 18] was -0.226.
With `CC(C)n1c(/C=C/[C@H](O)C[C@H](O)CC(=O)O)c(-c2ccc(F)cc2)c2ccccc21` the AC50 [1] was 8.33 µM (active), the outcome [11] was “inactive” and the outcome [6] was “inactive”. The outcome [8] was “inactive”, the fold change [9, 13] was 1.07 (inactive) and the fold change [9, 14] was 0.873. For the same compound, the cell count [9, 15] was 1670, the cell count [9, 16] was 1560 and the z-score [10, 17] was -2.58 (inactive). The z-score [10, 18] was 0.0762.
With `Cc1c(NC(=O)OC[C@@H]2COCCN2)cn2ncnc(Nc3ccc4c(cnn4Cc4cccc(F)c4)c3)c12` the AC50 [1] was 23.5 µM (active), the outcome [11] was “inactive” and the viability ([12]; at 0.000305 µM, OCI-C5x cells, with rucaparib 10 µM, 100% = cells with rucaparib alone) was 137% (inactive). For the same compound, the viability ([12]; at 0.000305 µM, OCI-C5x cells, without rucaparib) was 137% (inactive), the viability ([12]; at 0.000305 µM, OCI-P5x cells, with rucaparib 20 µM, 100% = cells with rucaparib alone) was 115% (inactive) and the viability ([12]; at 0.000305 µM, OCI-P5x cells, without rucaparib) was 112% (inactive). The viability ([12]; at 0.00122 µM, OCI-C5x cells, with rucaparib 10 µM, 100% = cells with rucaparib alone) was 131% (inactive), the viability ([12]; at 0.00122 µM, OCI-C5x cells, without rucaparib) was 144% (inactive) and the viability ([12]; at 0.00122 µM, OCI-P5x cells, with rucaparib 20 µM, 100% = cells with rucaparib alone) was 114% (inactive). The viability ([12]; at 0.00122 µM, OCI-P5x cells, without rucaparib) was 111% (inactive), the viability ([12]; at 0.00488 µM, OCI-C5x cells, with rucaparib 10 µM, 100% = cells with rucaparib alone) was 117% (inactive) and the viability ([12]; at 0.00488 µM, OCI-C5x cells, without rucaparib) was 132% (inactive). The viability ([12]; at 0.00488 µM, OCI-P5x cells, with rucaparib 20 µM, 100% = cells with rucaparib alone) was 109% (inactive), the viability ([12]; at 0.00488 µM, OCI-P5x cells, without rucaparib) was 96.9% (active) and the viability ([12]; at 0.0195 µM, OCI-C5x cells, with rucaparib 10 µM, 100% = cells with rucaparib alone) was 119% (inactive). For the same compound, the viability ([12]; at 0.0195 µM, OCI-C5x cells, without rucaparib) was 133% (inactive), the viability ([12]; at 0.0195 µM, OCI-P5x cells, with rucaparib 20 µM, 100% = cells with rucaparib alone) was 109% (inactive) and the viability ([12]; at 0.0195 µM, OCI-P5x cells, without rucaparib) was 98.1% (active). The viability ([12]; at 0.0781 µM, OCI-C5x cells, with rucaparib 10 µM, 100% = cells with rucaparib alone) was 116% (inactive), the viability ([12]; at 0.0781 µM, OCI-C5x cells, without rucaparib) was 139% (inactive) and the viability ([12]; at 0.0781 µM, OCI-P5x cells, with rucaparib 20 µM, 100% = cells with rucaparib alone) was 111% (inactive). For the same compound, the viability ([12]; at 0.0781 µM, OCI-P5x cells, without rucaparib) was 98% (active), the viability ([12]; at 0.313 µM, OCI-C5x cells, with rucaparib 10 µM, 100% = cells with rucaparib alone) was 121% (inactive) and the viability ([12]; at 0.313 µM, OCI-C5x cells, without rucaparib) was 133% (inactive). The viability ([12]; at 0.313 µM, OCI-P5x cells, with rucaparib 20 µM, 100% = cells with rucaparib alone) was 103% (inactive), the viability ([12]; at 0.313 µM, OCI-P5x cells, without rucaparib) was 96.4% (active) and the viability ([12]; at 1.25 µM, OCI-C5x cells, with rucaparib 10 µM, 100% = cells with rucaparib alone) was 121% (inactive). For the same compound, the viability ([12]; at 1.25 µM, OCI-C5x cells, without rucaparib) was 140% (inactive), the viability ([12]; at 1.25 µM, OCI-P5x cells, with rucaparib 20 µM, 100% = cells with rucaparib alone) was 96.9% (active) and the viability ([12]; at 1.25 µM, OCI-P5x cells, without rucaparib) was 92.8% (active). The viability ([12]; at 5 µM, OCI-C5x cells, with rucaparib 10 µM, 100% = cells with rucaparib alone) was 89.2% (active), the viability ([12]; at 5 µM, OCI-C5x cells, without rucaparib) was 144% (inactive) and the viability ([12]; at 5 µM, OCI-P5x cells, with rucaparib 20 µM, 100% = cells with rucaparib alone) was 92.1% (active). For the same compound, the viability ([12]; at 5 µM, OCI-P5x cells, without rucaparib) was 96.9% (active).
With `C=CC(=O)Nc1ccc2ncnc(Nc3ccc(OCc4cccc(F)c4)c(Cl)c3)c2c1` the AC50 [1] was 5.25 µM (active), the AC50 [2] was 23.5 µM (active) and the AC50 [3] was 1.32 µM (active). The AC50 [4] was 11.8 µM (active), the AC50 [5] was 6.61 µM (active) and the AC50 [6] was 4.69 µM (active). For the same compound, the AC50 [7] was 8.33 µM (active), the IC50 [8] was 14.8 µM (active) and the fold change [9, 13] was 0.764 (inactive). The fold change [9, 14] was 2.08, the cell count [9, 15] was 4290 and the cell count [9, 16] was 5610. The z-score [10, 17] was -0.263 (inactive) and the z-score [10, 18] was 0.764.
